# In the supplement of paper PMC6555819:
# What was measured:
# Assay in all cases: PBM binding z-score (relative to random genomic background probes); higher = stronger binding; sequences stand for … in GC…GCGATTGACAGCGTAGAATGAAGG
# [1] = system: FXR:RXRa (NR concentration 270 nM, RXRa partner concentration 90 nM)
# Summary of the method: (§1)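 The probes on custom Agilent 4×180K protein-binding microarrays were double-stranded, with 34-nt variable regions bearing direct-repeat seeds, single-nucleotide variants, half-site ablations and random human genomic background sequences. Incubation lasted 1 h with ligand-free nuclear receptor dimers in PBS pH 7.4, 2% milk, 0.02% Triton X-100, 1 mM DTT, 0.2 mg/mL BSA and 0.4 mg/ml salmon testes DNA. Antibodies against each partner (one per run) detected bound dimers, and fluorescence scans were regression-normalized. Binding z-scores take the random background probes as reference.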
# [2] = system: LXRa:RXRa (NR concentration 270 nM, RXRa partner concentration 90 nM)
# Summary of the method: as §1
# [3] = system: LXRa homodimer (NR concentration 270 nM)
# Summary of the method: as §1
# [4] = system: LXRb:RXRa (NR concentration 270 nM, RXRa partner concentration 90 nM)
# Summary of the method: as §1
# [5] = system: LXRb homodimer (NR concentration 270 nM)
# Summary of the method: as §1
# [6] = system: PPARa:RXRa (NR concentration 270 nM, RXRa partner concentration 90 nM)
# Summary of the method: as §1
# [7] = system: PPARg:RXRa (NR concentration 180 nM, RXRa partner concentration 90 nM)
# Summary of the method: as §1
# [8] = system: PPARg:RXRa 270nM:90nM, anti-RXR (NR concentration 270 nM, RXRa partner concentration 90 nM)
# Summary of the method: as §1
# [9] = system: PPARg:RXRa 30nM:10nM, anti-RXR (NR concentration 30 nM, RXRa partner concentration 10 nM)
# Summary of the method: as §1
# [10] = system: PPARg:RXRa 90nM:30nM, anti-RXR (NR concentration 90 nM, RXRa partner concentration 30 nM)
# Summary of the method: as §1
# [11] = system: PPARg:RXRa DBDmut IVT, anti-RXR (DBD mutation: RXRa K156A/R161A, NR concentration 270 nM, RXRa partner concentration 90 nM)
# Summary of the method: as §1
# [12] = system: PPARg:RXRa IVT, anti-PPARg (NR concentration 270 nM, RXRa partner concentration 90 nM)
# Summary of the method: as §1
# [13] = system: PPARg DBDmut:RXRa IVT, anti-PPARg (DBD mutation: PPARg1 K132A/R137A, NR concentration 270 nM, RXRa partner concentration 90 nM)
# Summary of the method: as §1
# [14] = system: PPARg DBDmut IVT, anti-PPARg (DBD mutation: PPARg1 K132A/R137A, NR concentration 270 nM)
# Summary of the method: as §1
# [15] = system: PPARg homodimer (NR concentration 180 nM)
# Summary of the method: as §1
# [16] = system: PXR:RXRa (NR concentration 270 nM, RXRa partner concentration 90 nM)
# Summary of the method: as §1
# [17] = system: PXR homodimer (NR concentration 270 nM)
# Summary of the method: as §1
# [18] = system: RARa:RXR (NR concentration 270 nM, RXRa partner concentration 90 nM)
# Summary of the method: as §1
# [19] = system: RARa homodimer (NR concentration 270 nM)
# Summary of the method: as §1
# [20] = system: RARb:RXRa (NR concentration 270 nM, RXRa partner concentration 90 nM)
# Summary of the method: as §1
Sequence,PBM binding z-score [1],PBM binding z-score [2],PBM binding z-score [3],PBM binding z-score [4],PBM binding z-score [5],PBM binding z-score [6],PBM binding z-score [7],PBM binding z-score [8],PBM binding z-score [9],PBM binding z-score [10],PBM binding z-score [11],PBM binding z-score [12],PBM binding z-score [13],PBM binding z-score [14],PBM binding z-score [15],PBM binding z-score [16],PBM binding z-score [17],PBM binding z-score [18],PBM binding z-score [19],PBM binding z-score [20]
TCTCGGAGGACACGAAATGTCAGAGCTCGACATC,0.755,0.358,-0.2,0.313,-0.55,0.168,0.208,1.09,2.37,1.62,1.31,-0.0738,0.273,-0.287,-0.365,-0.0137,-0.515,0.332,-0.679,1.56
ATATGTAGGTTAAGGGTCAATCAGGTTGGTTCGC,4.97,4.62,1.8,4.47,1.35,6.65,11.6,9.7,10.1,10.8,7.74,7.77,1.78,2.49,4.11,5.32,1.21,5.74,2.21,3.64
CCTACTGGGCCATTCAGAGGTCAGTGATCATATG,0.991,1.94,2.35,1.78,-0.442,2.54,1.47,1.99,0.391,1.29,4.58,3.89,-0.582,-0.353,2.08,2.28,0.543,2.64,0.443,2.77
TAGACTAGGTCATGGGCCAGTATACCACGCGAAC,3.63,2.6,0.103,1.81,0.438,4.41,7.24,6.34,4.78,6.07,5.98,6.8,1.6,0.962,1.38,1.04,0.462,2.1,0.407,3.49
ATCGTAAGGTCGAAGGTGAGTATACCCACCCGAA,2.6,1.9,-0.314,1.71,0.36,3.41,3.62,3.7,1.42,3.36,-0.143,1.54,1.22,-0.311,1.79,1.87,-0.0484,3.33,0.0373,2.74
TAGCCTAGGTCAGATCTGGCCAGTATACGCTATA,1.53,1.13,-0.379,0.773,0.0198,1.43,0.793,0.718,-0.145,0.178,0.589,1.44,-0.455,-0.0508,-0.0754,0.447,-1.1,0.766,-1.06,2.98
CAAATTAGGTCACCGGAAGGTCAAAGTCCGCATG,6.61,6.31,5.39,5.47,1.82,6.44,9.14,7.56,5.87,7.39,8.26,8.72,5.54,4.55,7.17,6.18,1.78,7.5,2.54,5.54
GCTTGTAGATCAAGGTTAACAAAGACTAAGCTAA,0.151,1.17,-0.222,0.96,-0.488,1.91,2.04,3.12,0.936,2.61,1.56,1.61,-0.0951,0.163,0.0842,0.565,0.265,1.07,-0.205,1.04
TCAGACAGGTGAAAGTAACTCAGGTACGCAGTCG,0.453,0.738,-0.345,0.85,-0.276,1.32,0.821,2.21,4.08,2.92,2.49,1,0.398,0.588,0.14,0.584,0.498,0.768,0.295,0.907
CCTAGCAGGCCAGGGTCGCTCAAGCATTTCGCTT,1.21,1.49,-0.612,1.26,-1.47,2.58,-0.528,0.271,-1.11,-0.71,-0.39,-0.535,-1.87,-2.27,-0.112,1.78,-0.439,1.84,-0.399,0.562
CCTTACGGGTCACTGACAGGTAATAGCATTTGGA,5.68,3.58,0.0221,3.16,-0.0553,5.08,4.51,4.42,1.29,3.12,3.21,3.64,1.3,1.52,4.26,2.95,-0.116,4.05,1.66,3.79
TCATATAGGTAATACAGGTGATAGTCGGCATCTA,0.719,1,0.507,0.789,0.315,1.36,1.6,2.3,3.98,3.1,4.04,3.01,1.19,2.05,1.08,0.592,0.285,0.723,1.73,0.484
TCTAGTTGGTCAAAGGTAACACACTCGAAATGCG,1.27,1.4,0.707,1.5,0.561,4,8.12,7.77,6.85,8.85,3.54,3.93,1.52,1.17,2.03,1.34,0.784,1.93,1.72,1.86
GTACCAAGGTAAATAGGTCGTTGATGAGTAGGCG,0.0892,0.228,-0.0943,0.151,-0.264,1.73,1.37,1.34,0.667,0.78,1.71,2.84,0.778,0.523,0.489,0.181,0.0446,0.634,0.265,0.675
AGTCAAAGTACACTAGGTAACGTAAGATTCAGCT,-0.108,-0.26,-0.164,-0.273,0.0714,0.196,1.13,0.666,0.149,0.295,1.45,2.33,0.868,0.545,-0.165,-0.253,-0.00521,-0.109,0.688,0.988
